Data as given in PubChem BioAssay.
For some assays here: Measured potencies and affinities stand elsewhere. Active and inactive are the calls of the source. Unless noted, no rule for the calls is given here.

How the values were obtained:
[1] = antimalarial activity against Dd2 strain (AID 2302;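 active = growth inhibition above 50% at the single 2 µM test dose, taken to imply half-maximal potency below 2 µM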;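 also: 0% = DMSO untreated growth and 100% = chloroquine plus artemisinin killed control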); settings: P. falciparum Dd2 in RBCs, LDH growth readout, 72 h; at 2 µM; hits give high values
[2] = human hepatoma cell viability loss – ATP luminescence, cytotoxicity control for P. falciparum antimalarial project, primary screen (AID 2303;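 active = inhibition above 50%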;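 also: 0% = DMSO wells and 100% = digitonin-killed cells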); settings: HepG2 viability, 24-48 h, at 10 µM, hits give high values
[3] = target: L-lactate dehydrogenase (Plasmodium falciparum (isolate CDC / Honduras)) (UniProt Q27743); experiment: PfLDH activity inhibition – cell lysate, 3D7 strain, counter-screen for P. falciparum growth inhibition project (AID 2304);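 also: 0% = vehicle and 100% = reference inhibitor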; settings: P. falciparum 3D7 crude extract, LDH APAD/NBT absorbance; at 2 µM; hits give high values
Chain of L-lactate dehydrogenase (Plasmodium falciparum (isolate CDC / Honduras)) (Q27743 whole entry, looked up): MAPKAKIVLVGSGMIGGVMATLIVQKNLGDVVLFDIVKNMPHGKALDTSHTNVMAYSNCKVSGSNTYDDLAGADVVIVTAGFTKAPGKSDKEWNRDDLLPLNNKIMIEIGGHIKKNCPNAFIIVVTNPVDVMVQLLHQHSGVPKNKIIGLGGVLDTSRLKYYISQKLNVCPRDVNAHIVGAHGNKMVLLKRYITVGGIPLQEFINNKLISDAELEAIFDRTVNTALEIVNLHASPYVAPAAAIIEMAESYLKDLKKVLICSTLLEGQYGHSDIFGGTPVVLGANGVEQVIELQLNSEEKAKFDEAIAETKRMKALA

[4] = inhibition of 3D7 malaria parasite growth – strain 3D7 (AID 2306);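 also: 0% = DMSO wells and 100% = chloroquine plus artemisinin control wells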; settings: P. falciparum 3D7 erythrocytic growth, LDH absorbance, 72 h; at 2 µM; hits give high values
[5] = target: Calcium-dependent protein kinase 1 (Plasmodium falciparum (isolate 3D7)) (UniProt P62344); experiment: PfCDPK1 kinase inhibitors, biochemical, TCAMS library (AID 1159585; cut-off not given, nearly all actives have IC50 up to about 0.98 µM;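 also: inhibitors leave more ATP so luminescence rises with inhibition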); settings: recombinant PfCDPK1, Kinase-Glo ATP depletion luminescence
Chain of Calcium-dependent protein kinase 1 (Plasmodium falciparum (isolate 3D7)) (P62344 whole entry, looked up): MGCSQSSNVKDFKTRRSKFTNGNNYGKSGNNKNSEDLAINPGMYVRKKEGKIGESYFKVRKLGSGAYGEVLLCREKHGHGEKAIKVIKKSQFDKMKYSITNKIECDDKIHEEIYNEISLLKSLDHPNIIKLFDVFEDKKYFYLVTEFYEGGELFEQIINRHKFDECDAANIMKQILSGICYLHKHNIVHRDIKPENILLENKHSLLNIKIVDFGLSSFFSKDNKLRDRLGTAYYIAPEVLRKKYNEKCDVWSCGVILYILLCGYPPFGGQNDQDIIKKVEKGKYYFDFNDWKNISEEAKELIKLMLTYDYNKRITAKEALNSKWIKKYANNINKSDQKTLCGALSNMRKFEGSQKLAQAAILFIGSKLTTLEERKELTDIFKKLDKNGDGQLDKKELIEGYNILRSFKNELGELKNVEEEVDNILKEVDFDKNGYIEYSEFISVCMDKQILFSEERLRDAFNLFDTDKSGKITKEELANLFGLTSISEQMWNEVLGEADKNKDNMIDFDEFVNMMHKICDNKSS

[6] = target: Plasmodium falciparum protein kinase 6 (PK6, PF3D7_1337100) (UniProt Q8IDW1); experiment: PfPK6 kinase inhibitors, biochemical, TCAMS library (AID 1159586); settings: recombinant PfPK6, Kinase-Glo ATP depletion luminescence
Chain of Plasmodium falciparum protein kinase 6 (PK6, PF3D7_1337100) (Q8IDW1 1-305): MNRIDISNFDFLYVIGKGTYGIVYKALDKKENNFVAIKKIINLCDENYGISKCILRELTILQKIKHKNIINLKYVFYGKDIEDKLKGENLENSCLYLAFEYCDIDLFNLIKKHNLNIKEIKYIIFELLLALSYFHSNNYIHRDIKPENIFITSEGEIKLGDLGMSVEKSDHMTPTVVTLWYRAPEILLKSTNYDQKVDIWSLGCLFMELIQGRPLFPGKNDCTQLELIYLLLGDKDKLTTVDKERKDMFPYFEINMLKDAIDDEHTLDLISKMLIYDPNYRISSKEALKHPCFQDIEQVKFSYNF

[7] = target: Protein kinase 7 (PK7), Plasmodium falciparum 3D7 (PF3D7_0213400) (UniProt Q7YTF7); experiment: inhibition of Plasmodium PK7 catalytic activity – biochemical, TCAMS antimalarial set, Kinase-Glo luminescence (AID 1159587); settings: recombinant PfPK7, Kinase-Glo ATP depletion luminescence
Chain of Protein kinase 7 (PK7), Plasmodium falciparum 3D7 (PF3D7_0213400) (Q7YTF7 1-343): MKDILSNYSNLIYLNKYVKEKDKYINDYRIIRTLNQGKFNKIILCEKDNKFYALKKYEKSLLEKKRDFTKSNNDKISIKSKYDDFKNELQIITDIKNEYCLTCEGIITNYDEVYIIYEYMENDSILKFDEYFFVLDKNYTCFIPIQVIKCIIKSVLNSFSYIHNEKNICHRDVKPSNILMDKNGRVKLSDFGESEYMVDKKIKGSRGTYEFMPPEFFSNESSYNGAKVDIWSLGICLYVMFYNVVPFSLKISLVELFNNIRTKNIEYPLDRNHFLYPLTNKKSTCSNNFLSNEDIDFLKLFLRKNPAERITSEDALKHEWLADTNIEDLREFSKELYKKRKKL

[8] = target: Calcium-dependent protein kinase 4 (Plasmodium falciparum (isolate 3D7)) (UniProt Q8IBS5); experiment: PfCDPK4 kinase inhibitors, biochemical, TCAMS library (AID 1159588; cut-off not given, nearly all actives have IC50 up to about 0.91 µM); settings: recombinant PfCDPK4, Kinase-Glo ATP depletion luminescence
Chain of Calcium-dependent protein kinase 4 (Plasmodium falciparum (isolate 3D7)) (Q8IBS5 whole entry, looked up): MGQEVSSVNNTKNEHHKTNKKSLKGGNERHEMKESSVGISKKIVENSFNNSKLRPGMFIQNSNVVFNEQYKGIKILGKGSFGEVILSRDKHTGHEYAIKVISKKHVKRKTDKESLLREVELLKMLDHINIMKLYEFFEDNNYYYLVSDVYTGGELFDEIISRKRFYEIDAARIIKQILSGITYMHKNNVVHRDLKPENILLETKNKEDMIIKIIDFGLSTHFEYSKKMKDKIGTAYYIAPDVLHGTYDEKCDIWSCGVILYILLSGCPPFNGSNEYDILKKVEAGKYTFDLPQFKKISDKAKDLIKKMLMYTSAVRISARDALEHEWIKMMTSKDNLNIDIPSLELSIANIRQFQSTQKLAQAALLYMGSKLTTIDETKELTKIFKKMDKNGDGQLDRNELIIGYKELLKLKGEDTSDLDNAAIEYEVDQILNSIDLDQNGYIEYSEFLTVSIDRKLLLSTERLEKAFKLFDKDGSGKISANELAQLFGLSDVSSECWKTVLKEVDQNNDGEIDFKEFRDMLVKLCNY

O=C(c1ccccc1N=Nc1c(-c2ccccc2)[nH]n(-c2ccccc2)c1=O)N1CCOCC1
inactive: growth inhibition [1] 2% | inhibition [2] 0% | inhibition [3] -1% | outcome [5] | outcome [6] | outcome [7] | outcome [8]
active: growth inhibition [4] 97%

CC1(C)N=C(NC(=O)c2ccc([N+](=O)[O-])cc2)N=C(N)N1OCc1ccc2ccccc2c1
inactive: inhibition [3] -8% | outcome [5] | outcome [6] | outcome [7] | outcome [8]
active: growth inhibition [1] 78% | inhibition [2] 64% | growth inhibition [4] 95%

O=c1cc(NCCCN(Cc2ccccc2)Cc2ccccc2)[nH]c2ccccc12
inactive: inhibition [2] 7% | inhibition [3] -3% | outcome [5] | outcome [6] | outcome [7] | outcome [8]
active: growth inhibition [1] 93% | growth inhibition [4] 100%

O=C(/C=C/c1ccc(Cl)c(Cl)c1)N1CCC(CN2CCC(Cc3nc4ccccc4[nH]3)CC2)CC1
inactive: inhibition [2] 34% | inhibition [3] -2% | outcome [5] | outcome [6] | outcome [7] | outcome [8]
active: growth inhibition [1] 95% | growth inhibition [4] 101%

CCNc1cc(-c2cccc(OC)c2)nc(Nc2ccc(F)cc2)n1
active: growth inhibition [4] 87%
inactive: growth inhibition [1] 23% | inhibition [2] 11% | inhibition [3] 3% | outcome [5] | outcome [6] | outcome [7] | outcome [8]

Cc1ccc(NC(=O)c2cn(-c3ccccc3)nc2-c2ccc(F)cc2)cc1[N+](=O)[O-]
active: growth inhibition [4] 92%
inactive: growth inhibition [1] 38% | inhibition [2] 6% | inhibition [3] 8% | outcome [5] | outcome [6] | outcome [7] | outcome [8]

O=C(n1c(-c2cc3ccccc3n2C(=O)C(F)(F)F)cc2ccccc21)C(F)(F)F
inactive: inhibition [2] 30% | inhibition [3] 5% | outcome [5] | outcome [6] | outcome [7] | outcome [8]
active: growth inhibition [1] 80% | growth inhibition [4] 94%

COc1ccc(C(=O)CCC(=O)N(CCSC(C)(C)C)Cc2ccc(-c3ccc(CNCCc4ccc(S(C)(=O)=O)cc4)cn3)cc2)cc1F
active: growth inhibition [4] 98%
inactive: growth inhibition [1] 42% | inhibition [2] 9% | inhibition [3] -3% | outcome [5] | outcome [6] | outcome [7] | outcome [8]

COc1ccc2c(-c3ccccc3)noc2c1
inactive: growth inhibition [1] 34% | inhibition [2] -4% | inhibition [3] -2% | outcome [5] | outcome [6] | outcome [7] | outcome [8]
active: growth inhibition [4] 98%

COC(=O)c1cccc(CNCc2ccc(-c3cccc(-c4nc5ccc(C(F)(F)F)cc5[nH]4)c3)cc2)c1
inactive: inhibition [2] 5% | inhibition [3] 6% | outcome [5] | outcome [6] | outcome [7] | outcome [8]
active: growth inhibition [1] 97% | growth inhibition [4] 102%
